Here are results for 21 compounds from paper PMC5540273 (PLoS ONE, 2017).

pKd: −log10 of the molar value.
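Further: kd values determined as follow-up on hits from a single-replicate KINOMEscan panel screen.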

The test system of the first experiment is DDR1.
In the case of `Cc1ccc(NC(=O)Nc2ccccc2F)cc1-c1ccc(C(=O)Nc2ccncc2)cc1` [GSK1398477], the pKd (commonly the Kd on a negative log10 scale, so that one unit is a factor of ten) is 6.74.

Turning to `Cc1ccc(NC(=O)Nc2ccccc2)cc1-c1ccc(C(=O)Nc2ccncc2)cc1` [GSK1398471], the negative-log Kd (pKd) was 6.74.

With `Cc1ccc(NC(=O)c2ccc(Cl)cc2)cc1-c1ccc(C(=O)Nc2ccncc2)cc1` [GSK1398467], the negative-log Kd (pKd) is 6.15.

Regarding `COc1ccc(Nc2nccc(N3CCC(NC(=O)c4cc5ccccc5s4)C3)n2)cc1` (stereo not drawn) [GSK1379738], the pKd was less than 5.00.

`CS(=O)(=O)CCNCc1nc(-c2ccc3ncnc(Nc4ccc(OCc5ccccc5)c(Cl)c4)c3c2)cs1.Cl` [GW582764]: the pKd was less than 5.00.

As to `COc1ccc2cc(-c3nc(-c4ccccc4C(C)C)[nH]c3-c3ccncc3)ccc2c1` [SB-660566], the pKd is 6.48.

In the case of `Cc1ccc(NC(=O)Nc2ccc(Cl)c(C(F)(F)F)c2)cc1-c1ccc(C(=O)Nc2ccncc2)cc1` [GSK1398470], the negative-log Kd (pKd) was 6.92. Against the preceding compound, the pKd is 0.44 log units higher.

Turning to `CS(=O)(=O)Cc1ccc(Nc2nccc(-c3c(-c4cccc(NC(=O)C5CCCCC5)c4)nn4ncccc34)n2)cc1` [GSK350559], the pKd was 7.64.

`Nc1nccc(-c2c(-c3ccc(F)cc3)ncn2C2CCN(Cc3ccccc3)CC2)n1` [SB-219980] showed a pKd of 6.85.

`COc1cccc(NC(=O)Nc2ccc(C)c(-c3ccc(C(=O)Nc4ccncc4)cc3)c2)c1` [GSK1398474] showed a pKd of 6.57. Against the preceding compound, the pKd is 0.28 log units lower.

As to `COc1cccc(C2=C(Nc3cc(Cl)c(O)c(Cl)c3)C(=O)NC2=O)c1` [SB-390767], the pKd is less than 5.00.

`Cc1ccc(NC(=O)Nc2ccc(Cl)cc2)cc1-c1ccc(C(=O)Nc2ccncc2)cc1` [GSK1398472] gave a negative-log Kd (pKd) of 7.14.

A further experiment has as its system T1, DMPK2.
T1 construct: gene CDC42BPG
As to `CC(=O)c1c(C)c2cnc(Nc3ccc(N4CCNCC4)cn3)nc2n(C2CCCC2)c1=O`, the pKd is less than 5.00.

As for `Fc1ccc(-c2nn3cccc(F)c3c2-c2ccncc2)cc1` [GW475620], the negative logarithm of the Kd (pKd) is 6.00.

In the case of `CCn1c(-c2c(N)noc2C)nc2cnccc21` [SB-737856], the negative logarithm of the Kd (pKd) is less than 5.00.

`Fc1ccc(-c2nc3n(c2-c2ccncc2)CCS3)cc1` [GI98581] showed a pKd of 5.92.

The subject of a further experiment is T2, DRAK1.
T2 construct: gene STK17A
`Cn1cncc1-c1cc2c(Nc3ccc(OCc4ccccc4)cc3)ncnc2cn1` [GW281179] had a negative-log Kd (pKd) of less than 5.00.

Turning to `CNc1cc(-c2ccc3c(N)n[nH]c3c2)nc(N)n1` [GSK2224810], the negative logarithm of the Kd (pKd) was 7.05.

The compound `CC[C@@H]1CO[C@H](C(=O)Nc2ccccc2)CN1c1cc(-c2ccc3c(N)n[nH]c3c2)nc(NC)n1` [GSK2376236] showed a pKd of 6.66.

`CC(C)c1cc(-c2ccc3c(N)n[nH]c3c2)nc(N)n1` [GSK2250882] showed a pKd of 7.54.

With `CNc1nc(-c2ccc3c(N)n[nH]c3c2)cc(N2C[C@@H](C(=O)Nc3ccccc3)CC[C@H]2C)n1` [GSK2298859], the pKd is 7.05.
